Data on 14 compounds can be found in PubChem BioAssay (NCI).

Some test systems named below: SK-MEL-2 melanoma; EKVX NSCLC; SN12C renal; UO-31 renal; TK-10 renal; ACHN renal; A498 renal; CCRF-CEM leukemia; MOLT-4 leukemia; CAKI-1 renal.
Holding throughout (experiment): NCI-60 one-dose screen, 48 h (100 = growth as untreated, 0 = no growth, -100 = all killed)
Holding throughout (conditions): 10 µM unless noted

This is part of a sample that, as a whole, favours compounds with a hit. Of some 83,000 tested, about 20% had one in any assay.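 Growth was measured after 48 h exposure to one concentration of compound in 96-well plates. Values under 10 count as active.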 Values without a mark were called inactive. The source made the active and inactive calls.

Turning to `Cc1cc(N(CCNc2ccnc3cc(Cl)ccc23)Cc2ccco2)nc(Cl)n1`, the growth with SK-MEL-2 melanoma is -7.16% (active); in the test on EKVX NSCLC, 32.2%; in the test on SN12C renal it was -79.2% (active); in the test with UO-31 renal it was -97% (active); in the test on TK-10 renal it was -74.4% (active); in the test on ACHN renal it was -98.8% (active). Moreover, the figures for the growth in the test on A498 renal, in the test on CCRF-CEM leukemia and in the test on MOLT-4 leukemia were 20.8%, 0.284% (active) and -26.2% (active), respectively.

Consider `Cc1cc(N(CCCNc2ccnc3cc(Cl)ccc23)Cc2ccco2)nc(N2CCN(C)CC2)n1`, for which the growth was 70.7% with SK-MEL-2 melanoma; 66.1% in the test with EKVX NSCLC; 50.5% in the test on SN12C renal; 47.5% in the test on UO-31 renal; 117% in the test on TK-10 renal; 18.6% in the test on ACHN renal. Further, the growth with A498 renal is 72.2%; in the test with CCRF-CEM leukemia, 43.4%; in the test on MOLT-4 leukemia, 37.6%.

Take `Cc1cccc(C)c1NC(=O)CSC(=S)N1CCN(CCOCCO)CC1`: the growth was 95% in the test on SK-MEL-2 melanoma; 95% in the test on EKVX NSCLC; 105% in the test on SN12C renal; 89.7% with UO-31 renal; 85.8% with TK-10 renal; 106% in the test with ACHN renal. Besides, the growth with A498 renal is 103%; in the test on CCRF-CEM leukemia it was 107%; with MOLT-4 leukemia, 104%.

`Fc1ccc2c(c1)c(-c1nc(-c3c[nH]c4ncccc34)cs1)cn2CCCN1CCCCC1`: the growth with SK-MEL-2 melanoma was 106%; in the test with EKVX NSCLC it was 66%; in the test on SN12C renal, 63.1%; in the test on UO-31 renal, 44.4%; with TK-10 renal, 107%; in the test with ACHN renal, 71.7%. Further, the growth is 77.8% in the test on A498 renal, 8.52% (active) in the test with CCRF-CEM leukemia and 12.9% in the test on MOLT-4 leukemia.

As for `COc1cc(/C=C2\C(=O)N(CC(O)COc3cc(O)c4c(=O)cc(-c5ccccc5)oc4c3)c3ccccc32)cc(OC)c1O` (stereo unspecified), the growth with SK-MEL-2 melanoma is 82.2%; in the test on EKVX NSCLC, 78.8%; with SN12C renal, 84%; in the test with UO-31 renal it was 50.6%; with TK-10 renal, 137%; with ACHN renal, 80.4%. The figures for the growth with A498 renal, in the test on CCRF-CEM leukemia and with MOLT-4 leukemia were 105%, 59.1% and 63.8%, respectively.

For `Cc1cc(N2CCN(C)CC2)nc(N(CCNc2ccnc3cc(Cl)ccc23)Cc2ccco2)n1`, the growth with SK-MEL-2 melanoma was 55.8%; in the test on EKVX NSCLC it was 57.2%; in the test on SN12C renal, 58.3%; in the test with UO-31 renal it was 54.8%; with TK-10 renal it was 105%; in the test on ACHN renal, 54.5%. Besides, the growth in the test on A498 renal was 73.4%; in the test on CCRF-CEM leukemia it was 14.1%; in the test with MOLT-4 leukemia it was 28.8%.

Consider `Cn1cc(-c2csc(-c3cn(CCNC(=O)OC(C)(C)C)c4ccc(F)cc34)n2)c2cccnc21`, for which the growth is 82.4% with SK-MEL-2 melanoma; 55.9% with EKVX NSCLC; 85.9% with SN12C renal; 39.7% in the test on UO-31 renal; 104% with TK-10 renal; 69.2% with ACHN renal. Further, the results for the growth in the test with A498 renal, in the test on CCRF-CEM leukemia and with MOLT-4 leukemia were 91.1%, 33.5% and 31.8%, respectively.

As to `Cn1cc(-c2csc(-c3cn(CCN)c4ccc(F)cc34)n2)c2cccnc21`, the growth was 93.3% with SK-MEL-2 melanoma; 55.9% in the test with EKVX NSCLC; 76% with SN12C renal; 58.3% with UO-31 renal; 121% in the test with TK-10 renal; 60.9% in the test on ACHN renal. Moreover, the growth was 82.4% with A498 renal, 34.3% in the test on CCRF-CEM leukemia and 12.1% with MOLT-4 leukemia.

For `CCN1CCN(c2nc(C)cc(N(CCCNc3ccnc4cc(Cl)ccc34)Cc3ccco3)n2)CC1`, the growth with SK-MEL-2 melanoma is 75.1%; in the test on EKVX NSCLC it was 63.1%; in the test with SN12C renal, 50.6%; with UO-31 renal, 33.1%; with TK-10 renal, 108%; with ACHN renal, 30.2%. In addition, the growth in the test with A498 renal was 78.1%; in the test with CCRF-CEM leukemia, 42%; with MOLT-4 leukemia, 43.5%.

With `COc1ccc2c(c1)c(-c1nc(-c3cn(C)c4ncccc34)cs1)cn2CCN`, the growth in the test with SK-MEL-2 melanoma is 101%; with EKVX NSCLC it was 56.5%; with SN12C renal, 76.3%; with UO-31 renal, 66.6%; in the test with TK-10 renal it was 92.4%; in the test with ACHN renal, 69.4%. For the same compound, the growth in the test with A498 renal was 97.4%; with CCRF-CEM leukemia, 69%; with MOLT-4 leukemia, 29.7%.

In the case of `Cc1cccc(C)c1NCc1nc(-c2ccccc2)n[nH]1`, the growth was 101% with SK-MEL-2 melanoma; 95% in the test with EKVX NSCLC; 105% with SN12C renal; 90.6% in the test with UO-31 renal; 101% in the test on TK-10 renal; 96.8% in the test on ACHN renal. The growth in the test with A498 renal was 100%; with CCRF-CEM leukemia, 110%; in the test with MOLT-4 leukemia, 98%.

In the case of `Cn1c(=O)c2c(ncn2CC(=O)Nc2ccc(S(N)(=O)=O)cc2)n(C)c1=O`, the growth is 104% with SK-MEL-2 melanoma; 103% in the test with EKVX NSCLC; 88.8% in the test on UO-31 renal; 91.8% in the test with TK-10 renal; 111% in the test with ACHN renal; 93.8% with CAKI-1 renal. For the same compound, the growth with A498 renal is 105%; with CCRF-CEM leukemia, 97.5%; in the test on MOLT-4 leukemia, 103%.

On to `COc1ccc2c(c1)c(-c1nc(-c3c[nH]c4ncccc34)cs1)cn2CCN`, for which the growth is 75.2% in the test with SK-MEL-2 melanoma; 50.1% with EKVX NSCLC; 78.2% in the test on SN12C renal; 48.5% in the test on UO-31 renal; 71.9% in the test on TK-10 renal; 41.3% in the test on ACHN renal. Also, the growth with A498 renal is 72.2%; in the test with CCRF-CEM leukemia it was 55.8%; in the test on MOLT-4 leukemia it was 46.4%.

Take `N=c1c(S(=O)(=O)c2ccccc2)cc2c(=O)n3ccccc3nc2n1C1CCCC1`: the growth in the test with SK-MEL-2 melanoma is 104%; with EKVX NSCLC, 78.1%; in the test with UO-31 renal, 50.9%; in the test with TK-10 renal, 82.5%; with ACHN renal it was 86%; with CAKI-1 renal, 64.6%. The growth is -1.39% (active) in the test on A498 renal, 93.6% in the test on CCRF-CEM leukemia and 82% in the test with MOLT-4 leukemia.
